Experimental data published in PubChem BioAssay (Tox21).
“And” between values parts separate entries of the source, which are not always exact repeats. Equal entries are not always repeated. Results filed as inconclusive are left out. The source holds several records for some structures; these can differ, active in one and inactive in another. The source made the active and inactive calls. The call rests on the fitted dose curve; in most records, active means well fitted cell-killing curve with a large enough effect in the repeat runs; inconclusive means weak or mixed curves, or effect the other way; inactive means no such curve, though single readings can be large or run the other way.
On the % scale 0 is the no-effect control and ±100 the full control effect; potency means the concentration at half of the fitted maximal effect.

Experiment: qHTS assay to identify small molecule antagonists of the retinoid-related orphan receptor gamma (ROR-gamma) signaling pathway - cell viability counter screen (AID 1159520); further: nearly all actives have a fitted effect of over 50% in size
Details: Tet-on RORgamma CHO cells viability, ATP luminescence, 16 h; series mostly up to 92.4 µM; activity, negative = cytotoxicity: at the top concentration
Source text: U.S. Tox21 Program National Center for Advancing Translational Sciences [NCATS] NIH Chemical Genomics Center [NCGC] U.S. Environmental Protection Agency [EPA] National Institutes of Environmental Health Sciences [NIEHS] National Toxicology Program [NTP] U.S. Food and Drug Administration [FDA] Tox21 Assay Overview: Nuclear steroid hormone receptors are involved in many biological processes including inflammatory responses, cell proliferation, and apoptosis. Environmental factors or compounds disrupting these nuclear receptor pathways and gene expression may promote susceptibility to immunotoxicants and autoimmune diseases. One important group of these expression factors are the retinoid-related orphan receptors. To assess compounds that may interfere with the retinoid-related orphan receptor gamma (ROR-gamma) transcription factor, a cell-based luciferase assay was used. The CHO cell-based assay utilizes a TET-inducible ROR expression factor and ROR response element-LUC reporter gene. Reporter gene activity was induced using Doxycycline Hyclate and measured after 16 hr incubation. Tet-on ROR gamma CHO cells were used to screen against the Tox21 10K compound library for cytotoxicity by measuring the viability of the cells based on the quantitation of the ATP.
Tox21 Assay Protocol Summary: Tet-on ROR gamma CHO cells were dispensed at 1,000 cells in 4 uL of culture medium per well into white wall/solid bottom 1536-well plates using a Multidrop Combi (Thermo Scientific, Waltham, MA) dispenser. Following incubation at 37 C and 5% CO2 for 4 hr, 23 nL of compounds dissolved in DMSO, positive controls or DMSO only were transferred by a Pintool station (Kalypsys, San Diego, CA) and after 2 hr incubation at 37 C, one ul of 1 uM (final concentration) of Doxycycline Hyclate was added to all the wells by using a Flying Reagent Dispenser (FRD) (Aurora Discovery, San Diego, CA). After 16 hr incubation at 37 C and 5% CO2, 5 uL of CellTiter-Glo reagent (Promega Corporation, Madison, WI) was added to each assay plate using FRD. After 30 min incubation at room temperature, luminescence was quantified on a ViewLux plate reader (Perkin Elmer, Waltham, MA).
With CCC(C)(C)c1cc(O)c(C(C)(C)CC)cc1O the Potency was 24.3 µM (active).
With C=CC(C)(CCC=C(C)C)OC(=O)/C=C/c1ccccc1 (stereo not given) the “activity, negative = cytotoxicity” value was 0.527% (inactive).
With O=C(O)CC(=O)O the “activity, negative = cytotoxicity” value was 0.234% (inactive).
For Cc1cc(=O)[nH]c(=O)[nH]1, the “activity, negative = cytotoxicity” value was 0.886% (inactive).
In the case of CC(C)=C1CC[C@@H](C)CC1=O, the “activity, negative = cytotoxicity” value is reported as 0.412% (inactive).
For Cc1c(C(=O)O)cccc1[N+](=O)[O-], the “activity, negative = cytotoxicity” value was 8.62% (inactive).
With CCN=c1cc2oc3cc(NCC)c(C)cc3c(-c3ccccc3C(=O)OCC)c-2cc1C the Potency was 27.2 µM (active) and 24.3 µM (active).
In the case of SCCCCCCCCS, the “activity, negative = cytotoxicity” value is reported as -4.17% (inactive).
In the case of CCOC(=O)COc1ccc(C)cc1, the “activity, negative = cytotoxicity” value is reported as 2.58% (inactive).
With COC(=O)CC#N the “activity, negative = cytotoxicity” value was -7.7% (inactive).
For CC(=O)Oc1ccc(C2(c3ccc(OC(C)=O)cc3)C(=O)Nc3ccccc32)cc1, the “activity, negative = cytotoxicity” value was -0.0831% [at 42.5 µM] (inactive).
For OCCN1CN(CCO)CN(CCO)C1, the “activity, negative = cytotoxicity” value was -13% (inactive).
With O=C(O)Cc1ccc(OCCNC[C@H](O)c2ccccc2)cc1 the “activity, negative = cytotoxicity” value was -0.0491% [at 42.5 µM] (inactive).
With Clc1cc(Cl)c(-c2c(Cl)c(Cl)cc(Cl)c2Cl)cc1Cl the “activity, negative = cytotoxicity” value was -6.99% [at 42.5 µM] (inactive).
In the case of CC(C)CCOCCC(C)C, the “activity, negative = cytotoxicity” value is reported as -4.25% (inactive).
For CCCCCCCOC(=O)c1ccccc1C(=O)OCCCCCCC, the “activity, negative = cytotoxicity” value was -1.27% (inactive).
In the case of O=S(=O)(O)c1cc(S(=O)(=O)O)c2ccc3c(S(=O)(=O)O)cc(S(=O)(=O)O)c4ccc1c2c43, the activity, negative = cytotoxicity is reported as 3.7% [at 19 µM] (inactive).
For Brc1ccccc1-c1ccccc1, the “activity, negative = cytotoxicity” value was -13.1% (inactive).
In the case of CN(C)CCOC(c1ccccc1)c1ccccc1 (tested in a mixture with another compound), the “activity, negative = cytotoxicity” value is reported as -16.1% (inactive).
In the case of C[C@]12CC[C@H]3C(=CCc4cc(O)ccc43)[C@@H]1CCC2=O, the “activity, negative = cytotoxicity” value is reported as -17.1% (inactive).
For COC(=O)NCCC[Si](OC)(OC)OC, the “activity, negative = cytotoxicity” value was 1.57% (inactive).
In the case of NCCCC(O)(P(=O)(O)O)P(=O)(O)O, the “activity, negative = cytotoxicity” value is reported as 5.67% [at 42.5 µM] (inactive).
In the case of CCN(CC)CCNc1ccc(CO)c2sc3ccccc3c(=O)c12, the “activity, negative = cytotoxicity” value is reported as -17% [at 42.5 µM] (inactive).
For CCCCCCCCCC(=O)N(C)C, the “activity, negative = cytotoxicity” value was -14% (inactive).
With Oc1cc2ccccc2cc1O the “activity, negative = cytotoxicity” value was -11.4% (inactive).
With COc1ccccc1C=O the “activity, negative = cytotoxicity” value was -3.41% (inactive).
For CCCC(C)CCC(C)=O (stereo not given), the “activity, negative = cytotoxicity” value was 5.52% (inactive).
For C[C@H]1O[C@@H](O[C@H]2[C@@H](O)C[C@H](O[C@H]3[C@@H](O)C[C@H](O[C@H]4CC[C@@]5(C)[C@H](CC[C@@H]6[C@@H]5C[C@@H](O)[C@]5(C)[C@@H](C7=CC(=O)OC7)CC[C@]65O)C4)O[C@@H]3C)O[C@@H]2C)C[C@H](O)[C@@H]1O, the Potency was 30.7 µM (active) and inactive.
For CNCC[C@H](Oc1cccc2ccccc12)c1cccs1, the “activity, negative = cytotoxicity” value was -8.47% [at 42.5 µM] (inactive).
In the case of Nc1ccc2cc3ccc(N)cc3nc2c1, the Potency is reported as 26.6 µM (active).
With O=C(Nc1ccc(Cl)cc1)Nc1ccc(Cl)c(C(F)(F)F)c1 the Potency was 23.7 µM (active).
For Cc1cc(C)c(C=O)c(C)c1, the “activity, negative = cytotoxicity” value was -0.0491% (inactive).
In the case of CCN(CC)CCSC(=O)C(c1ccccc1)c1ccccc1, the “activity, negative = cytotoxicity” value is reported as -1.19% [at 42.5 µM] (inactive).
In the case of Cc1ccc(CCn2c3c(c4cc(Cl)ccc42)CN(C)CC3)cn1, the “activity, negative = cytotoxicity” value is reported as -4.52% [at 42.5 µM] (inactive).
With COc1ccc(C#N)cc1 the “activity, negative = cytotoxicity” value was 3.58% (inactive).
In the case of COc1nccnc1CC(C)C, the “activity, negative = cytotoxicity” value is reported as 9.93% (inactive).
With CC(C)(C)C1=CC(=O)C=C(C(C)(C)C)C1=O the “activity, negative = cytotoxicity” value was 4.81% (inactive).
With Cc1ccc(O)cn1 the “activity, negative = cytotoxicity” value was 5.28% (inactive).
With CCCCCCCCCCCCCc1ccccc1 the “activity, negative = cytotoxicity” value was 2.76% [at 42.5 µM] (inactive).
For O=C(O)c1cccc(Cl)n1, the “activity, negative = cytotoxicity” value was -2.27% (inactive).
